Molecules are shown by their SMILES. Among all 360,000 compounds or so, about 420 (0.12%) were called active. No stated cut-off is given here; in the data, active means inhibition above about 30%; inconclusive means no clear call, values can overlap the other calls; inactive means below that. This excerpt belongs to a sample that is enriched for actives.

Inhibition data for 90 compounds are collected here from PubChem BioAssay AID588501 (NMMLSC, 2011).

The target of the test is Lethal factor (Bacillus anthracis) (UniProt P15917). Nature of the test: Bacillus anthracis LF protease inhibitors, primary screen, biochemical, multiplex microsphere, MLPCN library (AID 588501). Further: plate controls were buffer without enzyme for full effect and enzyme alone for no effect. As to conditions: multiplex microsphere protease cleavage assay, at 10 µM, stronger effect = higher value.
For orientation: inhibition means the drop in the measured response relative to a control, in per cent. With `COCCn1nnnc1CN1CCC(NC(=O)Nc2cccc(OC)c2)CC1`, the inhibition is 0.1% (inactive).
In the case of `CC(=O)Nc1ccc(NC(=O)c2ccc3c(c2)C(=O)N(c2ccccc2C)C3=O)cc1`, the inhibition was 0.3% (inactive).
As for `COc1ccc(Br)cc1CN(C)CC(=O)Nc1cc(Cl)cc(Cl)c1`, the figure is -3.4% (inactive); as for `COCc1cc(=O)[nH]c(SC)n1`, 45% (active); as for `COc1ccc(NC(=S)N2CCc3cc(OC)c(OC)cc3C2)cc1`, -2.2% (inactive).
As for `Nc1ncnc2c1cnn2C1CC(O)C(CO)O1` (stereo not given), the figure is -1.1% (inactive).
As for `COc1ccc(C2c3[nH]c4ccccc4c3CCN2CCCn2cccn2)cc1C` (stereo not given), the figure is 1.2% (inactive); as for `O=C(c1ccc(F)cc1)n1c(=S)nc2ccccn21`, -9.4% (inactive); as for `O=C(CN1CCCCCC1)Nc1c(Cl)cc(Cl)cc1Cl`, 37.6% (active).
`COc1ccccc1C1CCN(C(=S)Nc2ccc(Br)cc2)CC1`: the inhibition is 49.5% (active).
Regarding `COC(=O)[C@H]1Cc2cnoc2C[C@]1(C)C(=O)O`, the inhibition is 4.2% (inactive).
For the compound `CCCCN(C(=O)c1ccc(S(=O)(=O)N2CCOCC2)cc1)C1CCS(=O)(=O)C1` (stereo not given), the inhibition was 0.4% (inactive).
With `O=S(=O)(NC1CCCC1)c1ccc(-n2cnnn2)cc1`, the inhibition is -2% (inactive).
As for `Cc1cccc(N2CCN(C(C)C(=O)N3CCc4ccccc43)CC2)c1C` (stereo not given), the figure is -6.6% (inactive); as for `CCOC(=O)N1CCN(C(=O)c2ccc3c(=O)n(CCc4ccc(OC)c(OC)c4)c(=O)[nH]c3c2)CC1`, -2.6% (inactive); as for `C=C1C(=O)[C@]23C[C@H]1CCC2[C@@]1(C)C(C[C@@H]3O)[C@](C)(C(=O)O)CC[C@@H]1O` (stereo not given in full), 6% (inactive).
For `COC(=O)c1ccc(NC(=O)C23CC4CC(C2)CC(n2cnc(Cl)n2)(C4)C3)cc1`, the inhibition is -3.6% (inactive).
Under `Cc1ccc(NC(=O)CSCC(=O)N2CCOCC2)cc1` stands -4.8% (inactive); under `O=C(NCc1ccccc1)C1C(=O)N(Cc2ccccc2)C(=O)C1C1(O)CCCC1` (stereo not given), 1.3% (inactive).
As for `COC(=O)C1(C(=O)OC)C/C=C\CN(S(=O)(=O)c2ccccc2[N+](=O)[O-])CCC1`, the figure is -1.4% (inactive); as for `OCC1(Cc2ccccc2C(F)(F)F)CCN(Cc2cccc3cnccc23)CC1`, -3.3% (inactive).
On to `O=C(NCc1ccccc1Cl)NC(=O)c1csc([N+](=O)[O-])c1`, for which the inhibition is -4.7% (inactive).
For `CCc1nc2ccc(C(=O)NC3CCN(Cc4ccccc4)CC3)cn2c1N(C)CCN1CCOCC1`, the inhibition was -2.5% (inactive).
On to `CN(CC(=O)NCCc1ccccc1)S(=O)(=O)c1cnc[nH]1`, for which the inhibition is -0.9% (inactive).
In the case of `COC(c1ccccc1)c1nnc(CCC(=O)N2CCN(CCOc3ccccc3)CC2)o1` (stereo not given), the inhibition was 0.2% (inactive).
Under `O=C(c1ccc(Cl)cc1)N1N=C(c2ccccn2)CC1(O)C(F)(F)F` (stereo not given) stands -6.7% (inactive).
With `Cn1c(SCC(=O)c2ccccc2)ncc(C(=O)Nc2ccc(F)cc2)c1=O`, the inhibition is -1.5% (inactive).
As for `CCCCNc1ccc(C(=O)Nc2cccc(C)n2)cc1[N+](=O)[O-]`, the figure is -4.4% (inactive).
Regarding `COc1ccccc1N(CC(=O)Nc1c(C)n(C)n(-c2ccccc2)c1=O)S(=O)(=O)c1ccccc1`, the inhibition is -3.9% (inactive).
`COc1ccc(-c2[nH][nH]c(=O)c2NC(=O)c2ccc([N+](=O)[O-])cc2)cc1`: the inhibition is 6.4% (inactive).
As for `COc1ccc(CC(=O)NC(C)c2ccc(Cl)c(Cl)c2)cc1S(=O)(=O)N1CCOCC1` (stereo not given), the figure is 1.2% (inactive).
As for `COc1ccc(OCC(=O)NCCc2ccc(S(N)(=O)=O)cc2)cc1`, the figure is -1.2% (inactive).
As for `Cc1nccn1-c1ccc(NC(=O)[C@H]2O[C@@H](n3cnc4c(N)ncnc43)[C@H](O)[C@@H]2O)cc1`, the figure is 0.8% (inactive); as for `CC1(C(=O)NS(=O)(=O)Cc2cccc(Cl)c2)CCN1C(=O)Cc1ccc(Cl)cc1Cl` (stereo not given), -5.7% (inactive); as for `COCc1cc(=O)[nH]c(-c2ccc(C(F)(F)F)cc2)n1`, 13.9% (inactive).
On to `O=C(C[n+]1cc(Br)cc2ccccc21)c1ccc(F)cc1`, for which the inhibition is 36.5% (active).
As for `Cc1ccc(NS(=O)(=O)c2ccc(-c3coc(C)n3)cc2)c(C)c1`, the inhibition was -2% (inactive).
As for `O=C(NNC(=O)c1ccccc1[N+](=O)[O-])Nc1ccccc1C(F)(F)F`, the figure is -1.8% (inactive); as for `COc1ccc(-n2c(O)c(C=NCC(c3ccco3)N3CCCC3)c3ccccc3c2=O)cc1OC` (stereo not given), 0% (inactive); as for `CC(=O)NCCC(=O)Nc1cc(S(=O)(=O)N2CCCCC2)ccc1Oc1cccc(C)c1`, -3.6% (inactive).
For the compound `CN(C(=O)c1cccc(NC(=O)Cc2cccc([N+](=O)[O-])c2)c1)C1CCCCC1`, the inhibition is 2.5% (inactive).
As for `CC(=NNC(=S)N1CCCCCC1)c1ccccn1`, the inhibition is 50% (active).
As for `O=C(Nc1cccc(F)c1)c1coc(=O)c(Br)c1`, the figure is 0.1% (inactive); as for `O=C1NC[C@H](CCCCN2C[C@H](Cc3ccc(O)cc3)N(CCc3ccccc3)C(=O)C2=O)N(CCc2ccccc2)C1=O`, -11.9% (inactive).
Under `Cc1cc(C)c2nc(SCC(=O)N(C)C3CCS(=O)(=O)C3)cc(C)c2c1` (stereo not given) stands 0.4% (inactive); under `CNC(=O)c1nnn(-c2ccccc2)c1C(=O)NC`, -0.6% (inactive).
Under `CCCCC(CC)CNCc1cccn1CCN1CCOCC1` (stereo not given) stands 9% (inactive).
On to `CN(Cc1cn(Cc2ccc(C(F)(F)F)cc2)nn1)C1CN(Cc2cn(Cc3ccc(C(F)(F)F)cc3)nn2)S(=O)(=O)C1` (stereo not given), for which the inhibition was -0.1% (inactive).
Regarding `COc1cc(-c2nnc(Cn3cc(C(F)(F)F)ccc3=O)o2)cc(OC)c1OC`, the inhibition is 11.3% (inactive).
Under `COC(=O)CNS(=O)(=O)c1ccc(Cc2ccc(S(=O)(=O)NCC(=O)OC)cc2)cc1` stands -2.1% (inactive); under `CC(C)(C)OC(=O)NC(Cc1ccccc1)C(=O)NC(CSC1CCCCO1)C(=O)NN` (stereo not given), 39.5% (active); under `Cc1cc(C)c(CN2CCN(C(=O)Cn3ccc(NC(=O)OCc4ccccc4)nc3=O)CC2)c(C)c1`, -0.5% (inactive).
As for `Cc1noc(C)c1CSc1nnc2ccc3ccccc3n12`, the figure is -0.1% (inactive); as for `COc1ccc(C(=O)Nc2nc(-c3ccc(OC)cc3)c(-c3ccc([N+](=O)[O-])cc3)s2)cc1`, 30.1% (active); as for `COc1ccc(N2CCN(C(=O)c3ccccc3NC(=O)C3=C(C)OCCS3)CC2)cc1`, 1.2% (inactive).
For the compound `COC(=O)c1ccc2nc(-c3ccc(C)cc3)c(Cc3ccc(OC)cc3C)n2c1`, the inhibition is 2.1% (inactive).
Take `O=C(O)c1ccc(N/N=C/c2ccc3ncccc3c2)cc1`: the inhibition is -1.5% (inactive).
As for `Cc1ccc(C(=O)O)cc1-c1ccc(/C=C2\SC(=O)N(CC(=O)Nc3ccc4c(c3)OCO4)C2=O)o1`, the figure is -2.8% (inactive); as for `CCOC(=O)C1CCN(Cc2coc3ccc(Cl)cc3c2=O)CC1`, 0.9% (inactive).
Regarding `NCCCCCC(=O)N/N=C/c1ccc2nccnc2c1`, the inhibition was 43.2% (active).
Consider `COc1cc(NS(=O)(=O)c2ccc(NC(=O)CN3C(=O)c4ccccc4C3=O)cc2)ncn1`, for which the inhibition is -2.5% (inactive).
For `NC1=NC(=O)S/C1=C\c1ccc(O)cc1`, the inhibition was -0.1% (inactive).
Under `O=S(=O)(Nc1cccc(-n2cnnn2)c1)c1cnc(Cl)c(Cl)c1` stands 1.8% (inactive); under `CCC(CC)C(=O)Nc1cc(C(=O)OC)cc(C(=O)OC)c1`, -1.3% (inactive); under `C=CCN(Cc1nc(-c2cc(OC)c3c(c2)OCO3)oc1C)C1CCS(=O)(=O)C1` (stereo not given), -1.3% (inactive).
As for `CCN(C(=O)COC(=O)c1ccccc1O)c1cccc2ccccc12`, the inhibition was -1.8% (inactive).
Under `CC(=O)c1ccc(N2C(=NC(=O)C(C)C)SC3CS(=O)(=O)CC32)cc1` (stereo not given) stands -2.5% (inactive).
As to `O=C(O)c1ccc(S(=O)(=O)N2CCC(Cc3ccccc3)CC2)cc1`, the inhibition was -1.5% (inactive).
Under `COc1cc(C(=O)NCc2ccc3c(c2)cc(C)n3C)cc(OC)c1OC` stands 34.6% (active); under `CCOC(=O)c1ccc(NC(=S)N2CCN(c3ccccn3)CC2)cc1`, -15.7% (inactive); under `CCc1ccccc1NC(=O)CSc1nnc(CCNC(=O)OC(C)(C)C)o1`, -3.1% (inactive).
As for `C/C=C/C(=O)Nc1nnc(C(C)C)s1`, the figure is -0.2% (inactive); as for `COc1ccc(CN2CC(C(=O)NCCN3CCN(c4ccccc4F)CC3)CC2=O)cc1` (stereo not given), -1.5% (inactive); as for `CN(C)c1ccc(/C=C2\CC3C4CC=C5CC(O)CCC5(C)C4CCC3(C)C2=O)cc1` (stereo not given), 3.3% (inactive).
Consider `NS(=O)(=O)c1ccc(-c2ccc(/C=C3\SC(=O)NC3=O)o2)cc1`, for which the inhibition was -4.1% (inactive).
Under `CCCCC(=O)Nc1ccc2c(c1)C(=O)NC2=O` stands -3.5% (inactive).
For `COc1cc(-c2nc(S(=O)(=O)c3ccc(Cl)cc3)c(N(C)C)o2)cc(OC)c1OC`, the inhibition was 0% (inactive).
As for `O=C(NCC(c1ccco1)N1CCc2ccccc21)c1cccc(F)c1` (stereo not given), the figure is -3.6% (inactive).
Under `O=C(COc1ccc2c(C(F)(F)F)cc(=O)oc2c1)Nc1ccc2c(c1)OCCO2` stands -1.9% (inactive); under `COC(=O)C[n+]1cccc2ccccc21`, 29.8% (active); under `CC(C)c1c(O)nc(SCCOc2ccc(Cl)cc2)[nH]c1=O`, -0.5% (inactive).
Regarding `Cc1onc(-c2ccccc2Cl)c1C(=O)N(Cc1ccc(N(C)C)cc1)C(C)C`, the inhibition is 8.3% (inactive).
As for `COCC(C)NCc1cc(Br)ccc1OC` (stereo not given), the inhibition was -4.9% (inactive).
`CCCc1cc(=O)[nH]c(SCc2ccc(C#N)cc2)n1`: the inhibition is 2.2% (inactive).
As for `COc1cc(OC)cc(-c2c(-c3cccs3)c3cc(-c4ccc(OC)cc4F)ccc3n2C)c1`, the figure is -3.2% (inactive); as for `CC(=O)c1nn(-c2ccc(C)cc2)cc1C(=O)c1cccc(Br)c1`, -8.2% (inactive).
Under `COc1ccccc1OCCC(=O)OCC(=O)NCc1ccccc1` stands -1.1% (inactive).
Under `Cc1ccccc1N1CCN(C2CCCN(C(=O)c3ocnc3C)C2)CC1` (stereo not given) stands -3.3% (inactive); under `COc1ccccc1N1CCN(CC(=O)NC(=O)NCc2ccco2)CC1`, 2.9% (inactive).
Take `CCOc1ccccc1-c1nc(CN2CCC(C(=O)N3CCOCC3)CC2)c(C)o1`: the inhibition is 0.2% (inactive).
